# Screening data deposited in PubChem BioAssay by Broad Institute.
# ERAP1 HTS inh: inhibitors of human ERAP1 aminopeptidase. Q9NZ08. recombinant ERAP1, Leu-AMC fluorescence, 60 min. inhibition, % at 10.7 µM. hit rate 0.15% among 340,000. AID 652197;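 active = mean replicate inhibition of at least 30%, or all replicates individually reaching that 30% level; inactive = mean below 30% and not every replicate reaching it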;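 also: 0% = neutral control wells and 100% = L-leucinethiol positive control wells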
# Target sequence (Q9NZ08 whole entry, looked up): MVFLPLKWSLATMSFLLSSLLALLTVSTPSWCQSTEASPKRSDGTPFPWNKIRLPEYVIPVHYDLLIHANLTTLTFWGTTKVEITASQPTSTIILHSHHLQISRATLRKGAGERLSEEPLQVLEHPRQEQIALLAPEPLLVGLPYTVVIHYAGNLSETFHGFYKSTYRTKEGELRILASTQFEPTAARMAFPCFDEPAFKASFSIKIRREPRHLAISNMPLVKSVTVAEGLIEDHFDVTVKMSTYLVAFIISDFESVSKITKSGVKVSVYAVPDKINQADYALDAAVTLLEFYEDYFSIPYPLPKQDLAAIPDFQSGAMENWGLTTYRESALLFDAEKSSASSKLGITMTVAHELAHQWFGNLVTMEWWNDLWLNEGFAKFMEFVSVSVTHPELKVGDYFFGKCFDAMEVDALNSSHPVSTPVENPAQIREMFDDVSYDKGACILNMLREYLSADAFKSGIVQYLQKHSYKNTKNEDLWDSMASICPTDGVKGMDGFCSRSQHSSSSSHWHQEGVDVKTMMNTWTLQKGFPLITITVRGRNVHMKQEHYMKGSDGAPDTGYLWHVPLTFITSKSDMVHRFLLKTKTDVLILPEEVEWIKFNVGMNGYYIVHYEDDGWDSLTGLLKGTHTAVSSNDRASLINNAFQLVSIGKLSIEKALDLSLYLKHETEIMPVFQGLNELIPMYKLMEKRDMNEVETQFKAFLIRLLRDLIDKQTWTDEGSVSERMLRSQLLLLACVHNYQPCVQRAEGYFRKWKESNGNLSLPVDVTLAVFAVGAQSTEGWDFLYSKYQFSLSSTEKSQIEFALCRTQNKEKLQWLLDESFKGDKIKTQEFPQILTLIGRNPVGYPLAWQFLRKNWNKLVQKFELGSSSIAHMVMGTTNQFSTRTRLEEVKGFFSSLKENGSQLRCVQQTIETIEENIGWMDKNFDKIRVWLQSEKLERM
# PvdQ acylase: P. aeruginosa PvdQ acylase inhibition. purified PvdQ acylase, fluorescence plate reader. inhibition, % at 10 µM. hit rate 0.063% among 340,000. AID 488965; in the data active = inhibition above about 30%, passing the limit was not always enough;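 also: 0% = vehicle neutral wells and 100% = reference inhibitor wells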
# Ecoli rRNA inh: inhibitors of bacterial rRNA selective over humanized ribosomes; E. coli WT GFP vs humanized-ribosome RFP mutants, fluorescence, 24 h; stronger effect = lower value; DMSO median 0, no signal -100; GFP signal change (wild-type ribosome), % (test concentration not listed); hit rate 1.6% among 350,000;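 active = significant combined selectivity score with lowered wild-type GFP, culture density cut under 30%, mutant RFP and density less affected; inactive = any of these conditions unmet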
# F508del corr: correctors of CFTR F508del function in bronchial epithelial cells. CFBE cells, YFP halide quenching; stimulated with forskolin plus potentiator P3; % fluorescence drop versus neutral controls. activity (quench increase), % at 7.58 µM. hit rate 0.36% among 350,000;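 active = mean added fluorescence quench of at least 8% versus neutral control, with both replicates also reaching 8%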;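 also: cells transiently co-express mutant CFTR-F508del with the halide-sensitive YFP; corrector assay measuring rescue of mutant channel to the surface after 24 h compound exposure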
# ARNT-TACC3 inh: ARNT/TACC3 interaction disruption | Q9Y6A5 | AlphaScreen His-ARNT PAS-B/GST-TACC3 binding, luminescence; TACC3 fragment carries E629A point mutation | inhibition, % at 9.99 µM | hit rate 0.66% among 390,000;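 active = mean inhibition of replicates at least 50% and at least half of replicates each reaching 50%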;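 also: 0% = complete ARNT plus TACC3 wells and 100% = ARNT alone without TACC3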
# Starred values were filed as active, the others as inactive; . = not tested or not shown. Only some compounds are listed: those with a hit (about 2.1% of all), similar ones and a draw of the others.
SMILES,ERAP1 HTS inh,PvdQ acylase,Ecoli rRNA inh,F508del corr,ARNT-TACC3 inh
CN(C)CC(=O)Nc1ccc2c(c1)[C@H]1C[C@@H](CC(=O)N3CCN(C)CC3)O[C@H](CO)[C@H]1O2,-2,.,4,2,-4
CN1CCN(Cc2c(O)ccc3cc(-c4ccccn4)c(=O)oc23)CC1,112*,-5,11,2,0
O=C(Nc1cc(F)ccc1F)N1CC(=O)N2[C@@H](CO)[C@H](c3ccc(C#CC4CCCCC4)cc3)[C@@H]2C1,-3,.,2,9.9*,.
O=C(NCC1CCCO1)c1ccc(Cl)c(S(=O)(=O)Nc2ccccc2)c1 (stereo not given),-2,10,2,-1,-1
CCOc1cc(N2CCOCC2)c(OCC)cc1NC(=O)CN1C(=O)NC2(CCCCC2)C1=O,5,-7,9,22*,5
C[C@H](CO)N1C[C@H](C)[C@H](CN(C)S(=O)(=O)c2cccs2)Oc2ccc(NC(=O)C3CCCCC3)cc2CC1=O,2,.,-3,1,-3
O=c1nc(N/N=C/c2ccccn2)cn[nH]1,5,4,-27,4,64*
COc1ccc2sc3ccccc3c(=O)c2c1,.,7,.,.,15
Cc1cc(C)nc(N/N=C/c2sccc2C)n1,3,3,9,1,-2
COc1ccc2nc(-c3ccc(N)cc3)[nH]c2c1,.,-16,.,.,0
COc1ccc(C(=O)c2cc(OC)c(OC)c(OC)c2)cc1OC,2,-12,3,13*,.
Cn1cc(CNC(=O)c2cc(COc3ccc4c(c3)CCCC4)on2)cn1,1,-7,-32*,2,1
O=C(COc1ccccc1)Nc1nnc(-c2ccccc2)o1,.,0,1,1,93*
CC(C)Nc1nc(NC(C)C)nc(N(C)N)n1,.,-2,.,.,59*
CCOc1ccccc1-c1cc(C(=O)N/N=C/c2cccnc2)c2ccccc2n1,0,-1,.,0,-15
Cc1ccc(CCNC(=O)CCS(=O)(=O)c2ccc(Br)cc2)cc1,1,30*,9,-6,.
Cc1cc(=O)[nH]c(N/N=C/c2ccc(Br)s2)n1,1,-9,4,.,61*
Cc1ccc(-c2cc(Cc3ccccc3)c(=O)[nH]n2)cc1,1,6,-36*,-1,-2
CCCCC(=O)OCC(=O)C1(O)Cc2c(O)c3c(c(O)c2C(OC2CC(NC(=O)C(F)(F)F)C(O)C(C)O2)C1)C(=O)c1c(OC)cccc1C3=O (stereo not given),-3,1,-6,3,-4
CCOC(=O)N1CCN(c2nc3ccccn3c(=O)c2C=O)CC1,0,31*,11,0,0
O=C(COC(=O)CCC(=O)c1ccc(Cl)cc1)NCc1ccc(F)cc1,3,-17,-2,1,-4
N=c1sccn1CC(=O)Nc1ccc(S(N)(=O)=O)cc1,-3,-11,6,11*,-6
CN1C(=O)c2cc(NC(=O)c3cccc(F)c3)ccc2OC[C@@H]2O[C@H](CC(=O)NC3CCC3)CC[C@@H]21,.,.,-3,-4,-2
CCCCN(C)CCNC(=O)c1ccc(Cn2c(=S)[nH]c3ccc(Br)cc3c2=O)cc1,8,-20,-53*,1,1
CO[C@H](CN(C)S(=O)(=O)c1cccc(Cl)c1)[C@@H](C)CN([C@@H](C)CO)S(=O)(=O)c1cccc(Cl)c1,1,.,-4,1,-4
SMILES,ERAP1 HTS inh,PvdQ acylase,Ecoli rRNA inh,F508del corr,ARNT-TACC3 inh
COC(=O)COc1ccccc1/C=C1/NC(=O)NC1=O,.,-12,.,.,5
O=C(COc1cccc2cccnc12)N/N=C/c1cccn1-c1ccc(F)cc1,2,-8,-41*,-1,13
C[C@H]1CN([C@@H](C)CO)C(=O)Cc2cc(NC(=O)CCN3CCOCC3)ccc2O[C@@H]1CN(C)CC1CC1,2,.,4,-4,2
Oc1ccc(Cl)cc1C1=NNC(c2cccs2)C1 (stereo not given),-4,34*,-55,1,16
COC(=O)c1c(-c2ccc(C)cc2)csc1NC(=O)c1c(-c2ccccc2)noc1C,2,.,17,8.5*,.
Cc1ccc(S(=O)(=O)Nc2ccc3c(c2)C(=O)N([C@H](C)CO)C[C@@H](C)[C@H](CN(C)C(=O)Nc2ccc4c(c2)OCO4)OCCCC[C@@H](C)O3)cc1,5,.,-2,2,-2
